Where a name gives a salt, the structure may show the parent alone.
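Also: active when median AUC fell below 0.1.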

The test system of this assay is P. vulgatus WT. Kind of assay: growth AUC normalised to DMSO control (median) (fraction of control); higher = less growth inhibition, active = hit call of the paper. The settings on record: 20 µM. Put shortly:
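Area under the growth curve, calculated by the trapezoidal rule up to entry into stationary phase, was normalised to vehicle wells on the same plate. Strains had been passaged twice overnight without oxygen and then grown in mGAM in 96-well plates from OD578 0.01, each with an approved-drug library compound at 20 μM in 1% DMSO. OD578 was read hourly over 24 h in an anaerobic incubator, and the median of three biological replicates is given.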
As to `Cc1cc2c(cc1S(N)(=O)=O)S(=O)(=O)CCC2` [Meticrane], the “growth AUC normalised to DMSO control” value is 1.01 (inactive).

With `CCCC(CCC)C(=O)O` [Valproic acid], the “growth AUC normalised to DMSO control” value is 1.07 (inactive).

With `CNCCC(Oc1ccc(C(F)(F)F)cc1)c1ccccc1` (stereo not drawn) [Fluoxetine hydrochloride], the “growth AUC normalised to DMSO control” value is 0.997 (inactive).

Consider `Cc1nnc(SCC2=C(C(=O)O)N3C(=O)[C@@H](NC(=O)Cn4cnnn4)[C@H]3SC2)s1` [Cefazolin sodium salt], for which the “growth AUC normalised to DMSO control” value is 0.0107 (active).

`Clc1cc(Cl)c(OCC#CI)cc1Cl` [Haloprogin]: the “growth AUC normalised to DMSO control” value was 1.08 (inactive).

In the case of `O=C(O)/C=C/c1ccc(Cn2ccnc2)cc1` [Ozagrel hydrochloride], the “growth AUC normalised to DMSO control” value is 1.05 (inactive).

As for `CC(=O)OCC(=O)NCCCOc1cccc(CN2CCCCC2)c1` [Roxatidine acetate hydrochloride], the “growth AUC normalised to DMSO control” value is 0.985 (inactive).

For `O=C(O)CNC(=O)C(CS)Cc1ccccc1` (stereo not drawn) [Thiorphan], the “growth AUC normalised to DMSO control” value was 1 (inactive).

Take `CCCCOC(=O)c1ccc(O)cc1` [Butylparaben]: the “growth AUC normalised to DMSO control” value was 1 (inactive).

As to `Cc1ccc(S(=O)(=O)NC(=O)NN2CCCCCC2)cc1` [Tolazamide], the “growth AUC normalised to DMSO control” value was 1.02 (inactive).

For `COc1cc2nc(N3CCN(C(=O)C4COc5ccccc5O4)CC3)nc(N)c2cc1OC` (stereo not drawn) [Doxazosin mesylate], the “growth AUC normalised to DMSO control” value was 0.916 (inactive).

As to `CC(Oc1ccccc1)C(=O)N[C@@H]1C(=O)N2[C@@H]1SC(C)(C)[C@@H]2C(=O)O` (stereo partly drawn) [Phenethicillin potassium salt], the “growth AUC normalised to DMSO control” value is 0.00969 (active).

For `Nc1ccccc1S(N)(=O)=O` [o-Sulfanilamide], the “growth AUC normalised to DMSO control” value was 1.01 (inactive).

These data come from the supplement of paper PMC12350171.
